Results reported in PubChem BioAssay AID624169 (The Scripps Research Institute Molecular Screening Center, 2012).
Hit rate of the full screen: of about 360,000 compounds, about 2,400 (0.67%) were called active. This is one part of a sample in which actives are shown more often than they occur. Values without a mark were called inactive.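 Rule for the calls: active = activation above a run cutoff, the mean activation of all tested compounds plus 3 SD (cut at about 14% in these data); inactive = the rest.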

Each compound was assayed against 5-hydroxytryptamine receptor 2A (Mus musculus) (UniProt P35363) (assay: activation of mouse 5-HT2A receptor – cell-based, luminescence, primary screen (AID 624169;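 note: 0% = plate median of compound wells and 100% = 30 µM serotonin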)). Settings: CHO-K1 mHTR2A beta-arrestin complementation, at 7.6 µM, stronger effect = higher value, percent of 30 µM serotonin response.
5-hydroxytryptamine receptor 2A (Mus musculus), sequence (P35363 whole entry, looked up): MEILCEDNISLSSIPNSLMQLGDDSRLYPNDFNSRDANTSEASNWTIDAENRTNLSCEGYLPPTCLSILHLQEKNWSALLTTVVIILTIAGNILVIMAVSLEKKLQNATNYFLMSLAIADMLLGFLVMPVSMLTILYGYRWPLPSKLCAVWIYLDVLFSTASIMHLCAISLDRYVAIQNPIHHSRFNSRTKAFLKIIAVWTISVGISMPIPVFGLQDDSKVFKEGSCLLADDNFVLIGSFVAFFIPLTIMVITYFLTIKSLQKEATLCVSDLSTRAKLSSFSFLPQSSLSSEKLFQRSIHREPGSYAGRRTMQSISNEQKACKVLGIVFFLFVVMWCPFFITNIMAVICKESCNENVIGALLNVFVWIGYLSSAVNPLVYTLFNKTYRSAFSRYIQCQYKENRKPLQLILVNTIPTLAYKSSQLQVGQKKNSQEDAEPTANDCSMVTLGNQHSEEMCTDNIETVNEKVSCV
Work on `O=c1oc(-c2ccco2)nc2sc3c(c12)CCCCC3` yielded an activation of -3.64%. With `CCOC(=O)Cc1cc(=O)[nH]c(=O)[nH]1` the activation was -0.86%. With `CCc1ccc(OCC(=O)N(Cc2ccccc2)C2CCS(=O)(=O)C2)cc1` (stereo not given) the activation was -6.02%. `O=C(COC(=O)c1ccc(S(=O)(=O)N2CCc3ccccc3C2)cc1)NC(=O)NCc1ccco1` showed an activation of -5.24%. `CC(=O)c1c(C)n([O-])c2ccccc2[n+]1=O` showed an activation of 4.16%. `CCOC(=O)c1cc(-c2sc(NC(=O)c3ccccc3)nc2C)n(CCO)n1` gave an activation of -1.86%. Work on `COc1ccccc1CNC(=O)[C@@H]1CCCN1C(=O)[C@@H]1Cc2ccccc2CN1C(=O)OC(C)(C)C` yielded an activation of -8.22%. In the case of `C/C(=N\NC(=S)NC1CCCCC1)c1ccc(C)o1`, the activation is reported as 21.6% (active). `O=C1C2N=NN(CC(=O)N3N=C(c4cccc5ccccc45)CC3c3ccccc3)C2C(=O)N1c1ccccc1` (stereo not given) showed an activation of 2.13%. Work on `O=C(c1ccc2ccccc2n1)N1CCN(c2ccccc2Cl)CC1` yielded an activation of 7.25%. `O=C(Cc1ccccc1Cl)N1CCOCC1` showed an activation of -3.57%. In the case of `Cc1nc2ccc(NC(=O)C3CCCCC3)cc2s1`, the activation is reported as 5.67%. `Cc1cc(NC(=O)CSCc2ccccc2C)no1` was tested, and the activation was -1.07%. Compound `COc1cc(OC)c(OC)cc1CN1CCN(C(=O)c2cccc3ccccc23)CC1` has an activation of 0.49%. For `Cc1cc(C(=O)OCC(=O)N2c3ccccc3NC(=O)C2(C)C)c(C)n1-c1ccccc1`, the activation was 15.2% (active). In the case of `FC(F)(F)COc1nc(N2CCCCC2)nc(N2CCNCC2)n1`, the activation is reported as 25.4% (active). With `O=C1CCc2cc(S(=O)(=O)N3CCC(C(=O)NCc4ccccc4Cl)CC3)ccc2N1` the activation was 19.6% (active). Work on `CCOCCCNC(=O)C(=O)NCCCOCC` yielded an activation of 0.95%. With `O=C(c1ccco1)N1CCN(C(=O)c2ccc(COc3ccc(F)cc3)o2)CC1` the activation was 2.33%. For `Cc1cc(O)c(C2(O)C(=O)Nc3ccccc32)cc1C` (stereo not given), the activation was -4.53%. `CCc1nc2c(OCCc3cccc(OC)c3)cccn2c1N(C)C(=O)c1ccc(C)cc1` was tested, and the activation was -1.71%. `COC(=O)c1ccccc1N=Nc1c(C)[nH][nH]c1=O` was tested, and the activation was -4.12%. `Cn1c2c(c(=O)n(C)c1=O)C(c1ccc(O)cc1)Nc1ccccc1O2` (stereo not given) was tested, and the activation was 27% (active). In the case of `Nc1[nH][nH]c(=O)c1N=Nc1ccc2c(c1)OCO2`, the activation is reported as -2.91%. In the case of `COc1cccc(NC(=O)CSc2nnc(-c3cccnc3)o2)c1`, the activation is reported as 14.9% (active). Work on `CC1CCN(C(=O)COC(=O)c2cc(S(=O)(=O)N3CCOCC3)ccc2Cl)CC1` yielded an activation of -1.57%. `COCCN(C(=O)c1ccccc1F)c1c(N)n(Cc2ccccc2)c(=O)[nH]c1=O` gave an activation of -0.11%. For `O=C(CCCCCn1c(=S)[nH]c2ccsc2c1=O)NC1CCCCC1`, the activation was 2.92%. For `CCCOc1ccc(CNC(=O)C2CCN(c3nn4c(=O)cc(C)nc4s3)CC2)cc1`, the activation was 11%. For `COc1ccc(/C=N/NC(=O)Cn2cc(C(F)(F)F)ccc2=O)cc1`, the activation was -1.47%. For `C#CCSc1nnc(-c2sc3ccccc3c2Cl)o1`, the activation was 3.02%. `CNS(=O)(=O)c1cccc(C(=O)OCC(=O)N2c3ccccc3NC(=O)C2(C)C)c1` showed an activation of -2.19%. In the case of `O=C(NCc1ccccc1Cl)C1CCN(S(=O)(=O)c2cccc3nonc23)CC1`, the activation is reported as 0.64%. Compound `Cc1ccccc1-n1nc(SCC(=O)O)sc1=S` has an activation of -1.31%. Work on `O=C(CCC(=O)N1CCN(S(=O)(=O)c2ccc(Cl)cc2)CC1)NCc1cccc(C(F)(F)F)c1` yielded an activation of -0.98%. `N#Cc1c(NC(=O)CCCl)sc2c1CCCCC2` was tested, and the activation was 20% (active). Work on `COc1cc2sc(C)nc2cc1C` yielded an activation of -1.33%. In the case of `COC(=O)c1ccc(CN2C(=O)C(Cc3ccccc3)ON=C2c2ncccc2C)o1` (stereo not given), the activation is reported as 0.18%. For `Nc1c(N(Cc2ccco2)C(=O)c2cccc(F)c2)c(=O)[nH]c(=O)n1Cc1ccccc1`, the activation was 16.4% (active). `Cc1ccc(C(=O)N2CCN(C3CCCCC3)CC2)s1` showed an activation of 7.15%. For `O=C(Nc1cc(=O)[nH]c2ncnn12)c1ccccc1Cl`, the activation was 16.4% (active). `O=c1[nH]nc(Cc2ccccn2)c2ccccc12` showed an activation of 2.3%. In the case of `CN1CCC(=O)N([C@H](CO)Cc2ccccc2)CC1`, the activation is reported as -5.13%. Compound `CCOC(=O)/C=C/c1ccc(C(F)(F)F)cc1S(=O)(=O)NC(C)(C)C` has an activation of -0.74%. Compound `Cc1cccc(CNC(=O)c2sc(=O)n(Cc3ccccc3C)c2C)c1` has an activation of -9.77%. `CCOc1ccc(CN(Cc2ccco2)C(c2cccs2)c2nnnn2C(C)(C)C)cc1` (stereo not given) gave an activation of 6.56%. For `Cc1ccc(NC(=O)CSc2nnc(CNC(=O)c3ccccc3F)o2)cc1`, the activation was -0.39%. `CCOC(=O)N1CCN(C(=O)CN(C2CCCCC2)S(C)(=O)=O)CC1` gave an activation of 7.43%. With `Cc1cc(C(=O)OC(C)C(=O)NC2CCCCC2C)c(C)o1` (stereo not given) the activation was 5.88%. `CCc1ccc(CN(C)C(=O)C2CCC(=O)N(Cc3cccc(OC)c3)C2)nc1` (stereo not given) showed an activation of 6.04%. `CCC(C)N1CC(=O)N2Cc3[nH]c4ccccc4c3C[C@H]2C1=O` (stereo not given in full) showed an activation of -3.21%. In the case of `COC(=O)c1ccccc1NC(=O)C1CCN(S(=O)(=O)c2cc(OC)ccc2OC)CC1`, the activation is reported as -1.33%. For `Cc1ccc(C(=O)N/C(=C/c2cccs2)C(=O)N2CCCCC2)cc1`, the activation was 19.9% (active). Work on `CC1(C)CCSC(/C=C/c2ccccc2)=N1` yielded an activation of -2.29%. In the case of `COc1ccc(NC(=O)CC2COc3ccccc3O2)c(OC)c1` (stereo not given), the activation is reported as 2.64%. `COc1ccc(NC(=O)C(NC(C)=O)C(=O)NCc2ccccc2Cl)cc1` (stereo not given) was tested, and the activation was -1.72%. With `c1ccc(-c2nnc3n2NC(c2ccc4c(c2)OCO4)S3)cc1` (stereo not given) the activation was -0.81%. For `CSc1ncnc2c1ncn2CCCNCc1cccs1`, the activation was 19.2% (active). `Cc1cc(C)n(-c2ccc(NC(=O)C3CCCCN3C(=O)c3cccs3)cc2)n1` (stereo not given) was tested, and the activation was -0.84%. For `COC(=O)Cn1nc(-c2ccccc2)c2cc(Cl)ccc21`, the activation was 18.3% (active). In the case of `COC(=O)c1cc(N2CCNCC2)nc2ccccc12`, the activation is reported as 54.9% (active). Compound `COc1ccc(CCNC(=O)C2CCCN2C(=O)Nc2ccccc2)cc1OC` (stereo not given) has an activation of -3.12%. Work on `CCCCCC(O)(CCN1CCCCC1)c1ccccc1` (stereo not given) yielded an activation of -1.22%. `Cc1ccc(NC(=O)CSc2nnc(COc3ccccc3C)o2)cc1` was tested, and the activation was 40.1% (active). `COc1ccc(-c2cc(C(=O)N3CCN(Cc4ccc5c(c4)OCO5)CC3)on2)cc1OC` gave an activation of -7.64%. For `Cc1cccc(NC(=O)CSc2nnc(NC(=O)CN3CCOCC3)s2)c1`, the activation was 4.08%. `O=[N+]([O-])c1cccc(S(=O)(=O)N2CCCCCC2)c1` showed an activation of -1.72%. In the case of `Cc1cccc(CN2CCN(C3CN(Cc4cn(Cc5cc(C)cc(C)c5)nn4)S(=O)(=O)C3)CC2)c1` (stereo not given), the activation is reported as 19.3% (active). `Cc1cccc(NC(=O)c2cc(S(=O)(=O)N3CCC4(CC3)OCCO4)ccc2F)c1` showed an activation of -2.45%. Compound `O=C(NCCCN1CCCCCC1)C1CC(=O)N(C2CCCC2)C1` (stereo not given) has an activation of 2.65%. In the case of `C=C1C(=O)OC2C1CCC(C)=CCCC1(C)OC21` (stereo not given), the activation is reported as 17.6% (active). `O=C(CSc1nncs1)NC1CCCc2ccccc21` (stereo not given) showed an activation of -0.06%. `Cc1ccccc1NC(=O)C1CCN(C(=O)NC2CCCCC2)CC1` was tested, and the activation was -2.36%. `COc1ccc2c(Cl)c(-c3nnco3)sc2c1` was tested, and the activation was 15.6% (active). Work on `CC(=O)Nc1ccc(OCC(O)CN2CCN(c3ccccc3Cl)CC2)cc1` (stereo not given) yielded an activation of 2.24%. Work on `C/C(CC(=O)NCc1ccc(Cl)cc1)=N\NC(=O)COc1ccc(C)cc1Br` yielded an activation of -5.06%. With `CCCCn1c(SCC(=O)N2CCCC2=O)nc2cc(S(N)(=O)=O)ccc21` the activation was 0%. With `COc1ccc(NC(=O)CSc2nc(SC)ns2)c(OC)c1` the activation was 0.26%. For `Cc1cccc(C)c1Cn1c(C)c(C(=O)NCc2cccc(Cl)c2)sc1=O`, the activation was 0.95%. In the case of `CCN(CCCNC(=O)CCn1c(=O)[nH]c2ccsc2c1=O)c1ccccc1`, the activation is reported as 2.47%. `CCOC(=O)c1ccc(NC(=O)Cn2cnc3cc(C)c(C)cc32)cc1` was tested, and the activation was 17.4% (active). Work on `Cn1cccc1C(=O)OCC(=O)c1ccc(Br)s1` yielded an activation of -5.88%. With `Cc1oc2nc(SCC(=O)NCc3cccnc3)nc(N)c2c1C` the activation was 0.74%. Compound `COc1ccccc1NC(=O)c1ccc(N2CC3CC(C2)c2cccc(=O)n2C3)c(NC(=O)c2cccnc2)c1` (stereo not given) has an activation of 3.35%. For `C[C@@H]1C(c2ccc(F)cc2)=NN(c2ccc(Br)cc2)[C@H]1C(=O)N1CCOC1=O`, the activation was -5.98%. In the case of `N/C(=N\S(=O)(=O)c1cc(C(F)(F)F)cc(C(F)(F)F)c1)c1cccs1`, the activation is reported as 31.8% (active). Work on `Cc1ccc(/C=N/NC(=S)NC2CCCCC2)o1` yielded an activation of 4.42%. Work on `O=C(NC(c1ccc(Cl)cc1)c1cnccn1)C1CCN(Cc2ccc(Cl)cc2)CC1` (stereo not given) yielded an activation of -6.28%. For `C/C(=N\OCC(=O)Nc1ccc(Br)cc1)c1cccs1`, the activation was -2.57%. For `COc1ccc(C)cc1N(C(=O)Cn1nnc(-c2ccc(C)o2)n1)C(C(=O)NC1CCCC1)c1ccncc1` (stereo not given), the activation was -2.27%. `CC(C)NS(=O)(=O)c1ccc(CCC(=O)N2CCOCC2)cc1` was tested, and the activation was -3.51%. With `COC(=O)[C@@]1(Cc2ccc(F)cc2)[C@H]2c3cc(C(=O)N(C)C)n(CCc4c[nH]c5ccc(OC)cc45)c3C[C@H]2CN1C(=O)c1ccccc1` the activation was 19.8% (active). `O=C(CSc1nnc(Nc2ccccc2F)s1)NC1CCCC1` gave an activation of -5.06%. For `CC(C)Cc1oc(C(=O)O)cc1CN`, the activation was -1.78%. Work on `Cc1ccc2cc(CN(c3ccc(C)c(C)c3)S(C)(=O)=O)c(=O)[nH]c2c1` yielded an activation of -0.92%.
